Screening data as filed in PubChem BioAssay.
G9a inh = inhibitors of human histone lysine methyltransferase G9a | G9a H3K9 monomethylation, AlphaScreen, 2 h | AID 504332 | Q96KQ7 | 350,000 tested, 8.8% active | Potency, µM (series often up to 102 µM), hits mostly inhibitors; note: nearly all actives have a fitted effect of over 75% in size
Target sequence (Q96KQ7 913-1193 limits assumed): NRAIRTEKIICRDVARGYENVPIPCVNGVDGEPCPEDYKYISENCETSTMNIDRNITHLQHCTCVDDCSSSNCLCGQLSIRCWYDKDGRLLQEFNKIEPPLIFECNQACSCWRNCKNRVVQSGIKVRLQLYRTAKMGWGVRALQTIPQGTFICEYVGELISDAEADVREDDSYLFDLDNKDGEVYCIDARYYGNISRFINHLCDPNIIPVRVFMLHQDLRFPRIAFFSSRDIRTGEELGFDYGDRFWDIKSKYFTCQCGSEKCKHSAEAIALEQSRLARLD
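AlphaScreen read-out: biotin-H3K9 peptide (500 nM) methylation by 20 nM enzyme with 20 uM SAM, 2 h at room temperature after 15 min compound preincubation; anti-monomethyl H3K9 antibody plus donor/acceptor beads, 10 min dark.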
Mm-Cpn inhibitor = blocks the Methanococcus maripaludis chaperonin Mm-Cpn. purified Mm-Cpn ATPase, ADP Transcreener TR-FRET. Potency, µM (titrated, usually from 76.9 µM), hits mostly inhibitors. 330,000 tested, 0.031% active; note: nearly all actives have a fitted effect of over 80% in size
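Compound-treated chaperonin, 25 nM final, turns over 10 uM ATP at 37°C for 30 min following a 10 min preincubation; ADP generated competes with ADP-d2 for Eu-cryptate antibody, lowering FRET.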
Sfp PPTase inh = blocks B. subtilis Sfp PPTase activity; 310,000 tested, 3.5% active; Potency, µM, usual class: inhibitors; Q9F4F7; AID 1490; Biochemical Sfp PPTase activity, qHTS;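 note: the enzyme is Sfp with the accession as filed and its product quenches rhodamine fluorescence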
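Fluorescence-quenching assay: 15 nM Sfp-PPTase preincubated 15 min at room temperature with compound, then 5 uM rhodamine-CoA and 12.5 uM BHQ-2-labelled YbbR peptide added. Fluorescence (ex 525/em 598 nm) read at start and after 30 min; difference gives rate.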
VDR inh = vitamin D3 receptor (human) inhibition; 400,000 tested, 0.93% active; Potency, µM, actives largely listed as inhibitors; VDR-SRC2-3 peptide fluorescence polarization, 2 h; P11473
Target sequence (P11473 whole entry, looked up): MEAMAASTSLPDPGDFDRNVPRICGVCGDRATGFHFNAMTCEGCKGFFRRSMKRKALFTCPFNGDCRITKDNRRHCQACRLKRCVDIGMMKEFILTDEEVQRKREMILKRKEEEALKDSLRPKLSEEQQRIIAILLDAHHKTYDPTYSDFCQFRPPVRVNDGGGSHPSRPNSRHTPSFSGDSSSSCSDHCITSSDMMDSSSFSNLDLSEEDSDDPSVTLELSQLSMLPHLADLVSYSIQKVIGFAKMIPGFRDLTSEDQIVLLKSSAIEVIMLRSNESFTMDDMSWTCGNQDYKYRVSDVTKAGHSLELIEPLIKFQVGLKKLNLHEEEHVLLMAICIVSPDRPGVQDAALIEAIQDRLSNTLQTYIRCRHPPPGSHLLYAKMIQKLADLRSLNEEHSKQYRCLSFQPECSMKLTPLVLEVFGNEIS
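Fluorescence polarization assay measuring small-molecule disruption of VDR binding to the coregulator peptide SRC2-3. Compounds were pin-transferred (23 nl) into the reagent mix and incubated 2 h at room temperature before reading.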
PLK1 PBD inh = inhibitors of human PLK1 polo-box domain binding | P53350 | Plk1 PBD binding of FITC phosphopeptide, fluorescence polarization | Potency, µM, actives largely listed as inhibitors | 360,000 tested, 2.8% active | AID 720504; note: series mostly up to about 57 µM; nearly all actives have a fitted effect of over 65% in size
CCT chaperon mod = cytosolic chaperonin activity modulation; purified chaperonin ATPase assay, HTRF ADP detection, 30 min; 360,000 tested, 0.3% active; activity change, % (no concentration beside the values), hits read low; in the data active = activity change below about -30%
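We incubate TRiC, 40 or 20 nM final, with library compounds at 76 uM and 10 uM ATP for 30 min at 37 °C. ADP formed is detected with Transcreener HTRF reagents after 30 min at room temperature.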
Numbers stand for hits; – = inactive; ? = inconclusive; · = not tested or not shown; ! = not active in a repeat; [ ] = remark or other dose. A selection: hits, their analogues and other compounds. The true share with any hit is near 10%. Unless noted, calls come from the whole dose curve; as a rule, active = well fitted curve in the direction sought with a large enough effect; inconclusive = small, poorly fitted or top-dose-only effect, or another doubt; inactive = no such curve, though single readings can be large; an effect the other way counts as inactive or inconclusive.

SMILES	G9a inh	Mm-Cpn inhibitor	Sfp PPTase inh	VDR inh	PLK1 PBD inh	CCT chaperon mod
CCN(c1ccc(NC(=O)c2ccc(Cl)nc2)cc1)C(C)C	22µM	–	–	–	–	–
CCOC(=O)C1=C(N)Oc2cc(C)[nH]c(=O)c2C1c1ccncc1 (stereo not drawn)	–	–	–	–	–	–
CCc1cccc(NC(=O)CN(C)S(=O)(=O)c2ccc3c(c2)CCCN3C(C)=O)c1	–	·	·	–	·	·
O=c1cc(-c2ccccc2)oc2cc(O)c(O)c(O)c12	·	–	28.2µM!	–	–	–
CC[C@]1(c2ccccc2)C(=O)N(C(=O)OC)N1C(=O)OC	·	–	–	?	11µM	–
CCCn1c(C)nc2c(N3CCOCC3)nc(C)nc21	·	·	–	·	·	·
COc1ccc(S(=O)(=O)N2CCN(Cc3cc(OC)c(OC)c(OC)c3)CC2)cc1	·	–	–	–	–	–
Cn1c(C(=O)NCCN2CCN(c3ccccc3F)CC2)cc2c(=O)n(C)c3ccccc3c21	45µM	–	–	?	–	–
OCCN1CCN(c2ncnc3c2c(-c2ccccc2)cn3-c2ccc(Br)cc2)CC1	35µM	–	22µM	–	–	–
CC1CC(C)CN(CC(=O)N2CCOCC2)C1 (stereo not drawn)	8.9µM	–	–	?	–	–
CCCn1c(-c2ccc(S(=O)(=O)N3CCOCC3)cc2)csc1=Nc1ccc(OCC)cc1	13µM	·	·	–	·	·
CN(c1ccc(C(=O)N2CCN(c3ccc(F)cc3)CC2)cc1)S(C)(=O)=O	–	–	–	–	3.4µM	–
Cc1ccccc1OCC(=O)NC(Cc1c[nH]c2ccccc12)C(=O)O (stereo not drawn)	–	–	–	–	–	–
Cc1nnc(NC(=O)c2cccc(S(=O)(=O)N3CCOCC3)c2)s1	–[12.7 µM]	–	–	–	–	–
Clc1ccc(-n2nnnc2Sc2ncnc3sccc23)cc1	·	·	·	79.4µM	8.44µM	–
CC(=O)C1=C(O)CC(C)(C)CC1=NCCc1nc2ccccc2[nH]1	–	–	–	–	–	–
Cc1ccccc1NC(=O)c1ccc(Nc2c([N+](=O)[O-])cc([N+](=O)[O-])c3ccccc23)cc1	7.9µM	–	–	–	–	–
COC(=O)CCC(=O)Nc1ccc(N=Nc2ccccc2)cc1	10µM	–	–	–	–	–
CC(=O)c1cccc(OCC(=O)Nc2cccc(C(=O)Nc3c(C)n(C)n(-c4ccccc4)c3=O)c2)c1	–[2.33 µM]	–	·	–	18.9µM	–
Cc1cccc(-c2nc3c4c(-c5ccccc5)c(-c5ccccc5)oc4ncn3n2)c1	–	·	·	–	·	·
Cc1ccc(NC(=S)N(CCN2CCCCC2)Cc2ccco2)cc1Cl	50µM	–	–	–	–	–
O=S(=O)(NCc1ccccc1)c1ccc(NC(=S)NCc2ccco2)cc1	50.1µM	–	–	–	–	–
O=c1cc(CN2CCN(c3ccc(O)cc3)CC2)nc2scc(-c3ccccc3)n12	10µM	–	56.2µM	–	–	–
COc1ccc(NC(=O)CSc2nc(O)c(C/C=C/c3ccccc3)c(=O)[nH]2)cc1	?	·	·	–	·	·
COc1ccc(OCc2ccc(-c3nc(C#N)c(N4CCC(C(N)=O)CC4)o3)o2)cc1	–	·	·	–	·	·
SMILES	G9a inh	Mm-Cpn inhibitor	Sfp PPTase inh	VDR inh	PLK1 PBD inh	CCT chaperon mod
COc1cc(/C=C(/C#N)C(=O)Nc2ccccc2)ccc1OCc1ccc(C(=O)O)cc1	?	–	–	–	?	–
CCOC(=O)Cc1csc(-n2sc3ccccc3c2=O)n1	1.1µM	–	6.3µM	16µM	3µM	–
O=c1c2cc(NC(=S)NC3CCCCC3)ccc2nc2n1CCCCC2	–	–	–	–	–	–
COC(=O)CSc1nc2sc3c(c2c(=O)n1Cc1ccccc1)CCC(C(C)(C)C)C3 (stereo not drawn)	–	·	·	–	·	·
COc1cc(/C=C\C(=O)OCn2nnc3ccccc3c2=O)cc(OC)c1OC	–	–	–	–	–	-36
CNC(=O)CSc1nc2nn(-c3ccccc3)c(=O)c-2c2n1CCCCC2	–	–	–	–	–	–
CC1CCN(C(=O)CSc2nnc(-c3cc4ccccc4cc3O)n2Cc2ccco2)CC1	?	–	28µM	–	–	–
CC1=NN(C(N)=S)C(=O)C1N=Nc1ccc(Cl)cc1 (stereo not drawn)	71µM	–	–	?	13µM	–
N#Cc1nc(-c2ccco2)oc1NCCc1ccccc1	?	–	–	–	–	–
Cc1ccc(S(=O)(=O)NCC23C=CC(O2)C2C(=O)N(c4ccccc4)C(=O)C23)cc1 (stereo not drawn)	?	–	28.2µM	–	–	–
COc1ccc(N2CCN(C(=O)c3cc(N4C(=O)C5C6CCC(C6)C5C4=O)ccc3Cl)CC2)cc1 (stereo not drawn)	39.8µM	–	–	–	–	–
Cc1cc(C)cc(N2CC(c3nc(-c4ccccc4C)no3)CC2=O)c1 (stereo not drawn)	–	·	·	–	·	·
O=C1C2CC=CCC2C(=O)N1c1ccc(NCCc2ccc(Cl)cc2)c([N+](=O)[O-])c1 (stereo not drawn)	35.5µM	–	–	–	?	–
Cc1ccc(C(=O)C2=C(O)C(=O)N(Cc3ccco3)C2c2cccc(Br)c2)o1 (stereo not drawn)	?	–	56.2µM	–	–	–
Cc1ccc(N2CC(NC(=O)c3ccco3)CC2=O)cc1 (stereo not drawn)	–	·	·	–	·	·
COc1ccc(N(C(=O)/C=C\C(=O)Nc2ccc(C)cc2)C(C(=O)NCc2ccco2)c2ccc(C)cc2)cc1 (stereo not drawn)	14.1µM	·	·	–	·	·
O=C(NNc1nc2ccccc2s1)Nc1ccc(F)cc1	–	–	100µM	–	–	–
COC1CCC(C(=O)c2ccc3nc4c(cc3c2)CCCO4)CC1 (stereo not drawn)	·	·	–	·	·	·
CC(C)C(=O)NC(=S)/C=C1/N(C)c2ccccc2C1(C)C	40µM	–	?	–	–	–
CCOCCOC(=O)CCSc1n[nH]c(=O)[nH]c1=O	50µM	–	–	–	–	–
CC(NC(=O)C1CCCN1C(=O)CN)C(=O)O (stereo not drawn)	·	·	?	–	·	·
O=C(O)CCC(=O)C(=O)O (tested in a mixture with another compound)	·	·	–	–	·	·
CCc1ccccc1NC(=O)/C(=C/c1ccco1)c1ccccc1	40µM	–	45µM	–	–	–
COc1ccc(C(=O)N2C(=S)NC(=O)/C2=C\c2ccc(C)cc2)cc1	–	–	50.1µM	–	–	–
Cc1cc(C)c(NC(=S)NC(=O)c2ccccc2)cc1C	·	·	·	·	–	–
SMILES	G9a inh	Mm-Cpn inhibitor	Sfp PPTase inh	VDR inh	PLK1 PBD inh	CCT chaperon mod
Cc1sc(NC(=O)CCCC(=O)O)c(C(N)=O)c1-c1ccccc1	25µM	–	–	–	30µM	–
CCOC(=O)CNC(=O)c1cccnc1	·	–	–	–	23.8µM	–
COc1cc(/C=C2/SC(=O)NC2=O)ccc1OCc1ccccc1	·	–	–	–	?	–
COc1ccccc1OCC(=O)N(Cc1ccco1)Cc1ccccc1F	–	·	·	–	·	·
CCOc1ccc(NC2=CC(=O)C(=O)c3ccccc32)cc1	·	·	·	?	–	–
CC(=O)C1=C(O)C(=O)N(Cc2ccco2)C1c1cccc(F)c1 (stereo not drawn)	–	–	–	–	–	–
